The sample as a whole holds a higher share of hits than the screen did.
Pf Dd2 inh: Plasmodium falciparum Dd2 growth inhibition | Potency, µM (titrated, usually from 28.9 µM), inactives show at the top dose activity, negative = inhibition, usual class: inhibitors | 120,000 compounds, 4.3% hits | P. falciparum Dd2 growth, SYBR Green, 72 h; active = well fitted inhibition curve with a large enough effect;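 note: plate controls were DMSO vehicle for no effect and reference drug for full effect; nearly all actives have a fitted effect of over 65% in size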
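Readout: SYBR Green fluorescence, 485 nm excitation, 535 nm emission, after ~16 h lysis at 37C. Before that, Dd2-infected red cells (2.5% hematocrit) grew 72 h with compound, 29 uM top final concentration.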
An asterisk follows results filed as active; i = inactive; [ ] = remark or other dose. Potency is the fitted concentration of half-maximal effect.

SMILES	Pf Dd2 inh
Cc1cn2nc(C(=O)NCc3ccc(Cl)cc3)cc2c(=O)[nH]1	4%
COC1CN(c2cccc(F)c2)C12CCN(C(=O)CC1CCCC1)CC2 (centres undefined)	-7%
CCCCOC(=O)c1ccc(NC(=O)c2sc3nc(C)cc(C)c3c2N)cc1	-14%
COc1ccc(-c2nc3c(c(SCC(=O)Nc4cc(C)cc(C)c4)n2)Cc2c(CO)cnc(C)c2O3)cc1	49%
COc1ccc(C2=CC(c3ccccc3F)n3ncc(C(=O)Nc4ccc(C)cc4)c3N2)cc1 (centres undefined)	7.9µM*
C=CCC1(CO)CCCN(C(=O)CCCOc2ccccc2)C1 (centres undefined)	-27%
CN(Cc1noc(C2CCCC2)n1)C(=O)Cn1ncc2ccccc2c1=O	-16%
Cc1nc(C2CC(O)C2)cc(N(C)Cc2ccc3c(c2)OCO3)n1 (centres undefined)	-3%
Cn1cc(-c2ccccc2OC(F)(F)F)c2nc(CN3CCNC(=O)C3)cn2c1=O	-12%[44.1 µM]
Cc1cc(C)c(Cn2c3ccccc3c3cnn(CC(=O)NC4CCCCCC4)c(=O)c32)c(C)c1	9%
O=[N+]([O-])c1cc(-c2nc(-c3ccco3)no2)ccc1NCc1ccccc1	-8%
CC(C)c1nncn1C1CCN(S(=O)(=O)c2cc(F)cc(F)c2)CC1	-9%
CN1CCCCCCN(Cc2ccc3[nH]ccc3c2)[C@H]2CCC[C@H]2C1=O	2µM*
CNC(=O)CCC[C@@H]1[C@H]2CCCN3CCC[C@@H](CN1C(C)=O)[C@@H]23	3%
Cc1cc(C)c2[nH]c(C(=O)N3CCN(Cc4ccccc4)C(=O)C3C)c(C)c2c1 (centres undefined)	-18%
O=C(Nc1ccc(Cl)cc1)c1nc2c(o1)CCN(Cc1cc(F)ccc1F)CC2	i
O=C(NC[C@H]1OC[C@@H](NCc2ccccc2O)[C@@H]1O)Nc1ccccc1	-11%[44.1 µM]
CN1CC(=O)N(c2ccc(Cl)cc2)Cc2c1ncnc2N1CCC(Cc2ccccc2)CC1	13µM*
COC(=O)c1ccc(Cl)cc1NC(=O)N1CC(C)Oc2ccccc21 (centres undefined)	-25%
CCCNc1ncnc2onc(C)c12	-4%
Cc1ccc2nc(CO[C@H]3CN(C(=O)c4ccccc4)C[C@H]3F)[nH]c2c1	i
CC1=C[C@@H](CN)[C@H](C(C)C)C[C@H]1Cc1nc2ccccc2[nH]1	i
COCC1CN(C2CCC2)CC12CCN(C(=O)c1ccc(OC)c(F)c1)CC2 (centres undefined)	5µM*
O=C(Nc1ccc2c(N3CCCC3)ncnc2c1)c1cc(F)ccc1Cl	5µM*
COc1ccc(S(=O)(=O)Nc2ccc(C)n(CC(=O)NCc3ccco3)c2=O)cc1	i
SMILES	Pf Dd2 inh
CN(C)c1ccc(-c2ccnc(N[C@H]3CO[C@H]4[C@@H]3OC[C@H]4OC(=O)NC3CCCCC3)n2)cc1	i
COCCOCc1nc(C2CCN(C(=O)Nc3ccccc3)CC2)no1	-7%
O=C(NCc1cccnc1)c1nc(-c2ccc(F)cc2)c2ccccn12	-20%
Cc1cc(C(=O)Nc2ccc([C@H]3OCC(=O)N(CC(C)C)[C@@H]3CO)cc2)n(C)n1	i
COC[C@@H]1CN(Cc2ccc(Br)o2)C[C@H]1C(=O)NC1CC1	1%
CNc1ccc(C(=O)N2CCC3(CCCNC3)C2)cc1 (centres undefined)	-15%
COc1ccccc1-c1nnc([C@H]2CCN(Cc3ccc(F)cc3)C2)o1	i
Cc1noc(C)c1S(=O)(=O)NCC1(COc2ccc(C(F)(F)F)cn2)C[C@@H](O)[C@@H](O)C1 (some centres undefined)	-12%
O=C(CCC(=O)N1CCn2nc(Cc3ccccc3)cc2C1)NC1CCCC1	-4%
CCNC(=O)[C@@H]1C[C@H](NC(=O)CCOC)CN1Cc1ccc(F)cc1C	-11%
CCCCOc1ccc(C2=NC(c3cccs3)=Nc3ccc(OC)cc3N2)cc1	-6%
Cn1nccc1C(=O)N1CCC2(CC1)OCCN(Cc1ccccc1F)C2=O	-8%[44.1 µM]
CCOc1ccc(C(=O)N2CCC[C@H]2c2nc(-c3ccc(OC)c(OC)c3)no2)cc1	i
CCN1CCC2(CCC1=O)CN(C(=O)CCCc1cccs1)CCN2C (centres undefined)	11%
COc1cc(Cl)c(C)cc1NC(=O)c1cn(CC(C)C)c(=O)c2cc(OC)c(OC)cc12	0%
CNC(=O)c1noc(CN2CCN(C)C3(CCNC(=O)CC3)C2)n1 (centres undefined)	-14%
COc1ccc(CC(=O)NC2CCN(c3cc(-c4ccc(Cl)cc4)[nH]n3)C2)cc1OC (centres undefined)	7.9µM*
COC(=O)CCNC(=O)C1c2ccccc2C(=O)N(CC(C)C)C12CCCCC2 (centres undefined)	-16%
CC(=O)N1CC2(CCN(CC3CC3)CC2)Cc2ccccc21	-14%[44.1 µM]
O=C(Nc1cccc2ccccc12)O[C@@H]1CO[C@H]2[C@@H]1OC[C@@H]2NS(=O)(=O)c1ccc2ccccc2c1	-23%
CC(C)N1CCN(C(=O)c2cc3c(n2C)CCN(Cc2ccc(F)cc2)C3)CC1	i
CC(C)[S+](=O)([O-])N1CC2(CN(Cc3ccc(Cl)cc3)C(=O)O2)C1	3%[44.1 µM]
Cc1ccccc1-n1nc(C)c(CCC(=O)NCC2CC2)c1Oc1ccccc1	i
CC(=O)N1CCN(C(=O)c2nc(-c3ccccc3)cs2)CC(O)C1 (centres undefined)	1%
O=C1[C@H]2CN(Cc3ccccc3Cl)C[C@H]2C(=O)N1Cc1ccc2c(c1)OCO2	-5%
SMILES	Pf Dd2 inh
COCCNc1nc2c([S+](=O)([O-])c3ccc(Cl)cc3)nnn2c2ccccc12	13%
Cc1ccc(CNC(=O)CCCN2C(=O)CCn3nc(-c4cccn4C)cc32)cc1	5µM*
O=C(NCc1nnc2c(-c3nc(C4CC4)no3)cccn12)c1cc(F)ccc1F	-23%
C=CCn1c(-c2ccc(F)cc2)cn2cc(C(=O)N[C@@H](C)CO)nc2c1=O	-17%
O=C(NCc1ccc(Cl)cc1)c1cc(S(=O)(=O)N2CCCCC2)c[nH]1	11µM*
Cc1noc(C)c1CCC(=O)N1C[C@@H](C)[C@@](C)(O)C1	-4%
Cc1ccccc1C(=O)Nc1sc2c(c1C(=O)NCc1ccco1)CCC(C(C)(C)C)C2 (centres undefined)	11µM*
Cc1nn(-c2ccccc2)c(Oc2ccc(F)cc2F)c1CCC(=O)NC(C)C	-17%
CC1(C)CN(C(=O)c2ncc(F)cc2F)CCC1(O)CN1CCOCC1 (centres undefined)	11%
COc1ccc(C2(C(=O)N3CCC(Oc4ccc(-c5noc(C)n5)cc4)C3)CC2)cc1 (centres undefined)	i[5.79 µM]
Clc1cccc(-c2ccc(CNc3ncncn3)o2)c1	-14%
CCN1CC2(CCN(C(=O)c3ccc4c(c3)ncn4CCO)CC2)OC1=O	2%
Cc1ccc(-n2nc(C)c([C@@H]3C=C[C@@H](NC(=O)NC4CCCCC4)C3)c2C)cc1Cl	-19%[44.1 µM]
COC1CCC12CCN(C(=O)c1ccoc1)CC2 (centres undefined)	1%
COc1cc(OC)cc(-c2nc3nc(C)c(CCC(=O)Nc4cc(C)cc(C)c4)c(C)n3n2)c1	8.9µM*
O=C(c1cccc(C(F)(F)F)c1)N1CCOCC2(CN(Cc3cc(F)cc(F)c3)C2)C1	i
COCc1ccc(C(=O)N2CCCC(CCc3cccc(OC)c3)C2)o1 (centres undefined)	-8%

Compound activity from PubChem.
